These results are taken from PubChem BioAssay (NCI).

About 83,000 compounds went through this panel and 20% of them were active in at least one assay; those are over-represented in the sample as a whole.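 Testing used 96-well plates and a 48-hour single-concentration exposure. Example: -40 means 40% of the starting cells died.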 Values without a mark were called inactive. The source made the active and inactive calls. How the source made its calls: active means growth percent below 10; inactive means the rest.

What all share (assay): NCI-60 one-dose screen, 48 h (100 = growth as untreated, 0 = no growth, -100 = all killed)
Holding throughout (settings): 10 µM unless noted

The test system of assay [1] is NCI-H23 lung.
Assay [2] concerns NCI-H226 lung.
Assay [3] has as its system NCI-H322M lung.
The subject of assay [4] is HOP-62 NSCLC.
The subject of assay [5] is NCI-H460 lung.
Assay [6] deals with HOP-92 NSCLC.
Assay [7] has as its system NCI-H522 lung.
For assay [8], the system named is A549/ATCC NSCLC.
Assay [9] relates to 786-0 renal.
Assay [10] relates to COLO 205 colon.
The subject of assay [11] is DU-145 prostate.
Assay [12] has as its system K-562 leukemia.
Assay [13] has as its system MALME-3M melanoma.
In assay [14] the test system is MDA-MB-231 breast.
Assay [15] relates to RXF 393 renal.
The test system of assay [16] is SF-268 CNS.
Assay [17] concerns SF-295 CNS.
For assay [18], the system named is SF-539 CNS.
In assay [19] the test system is UACC-257 melanoma.
Assay [20] deals with M14 melanoma.

Turning to `CC[C@]12C=CCN3CC[C@]4(C(=C(C(=O)OC)C1)Nc1cc(OC)c([C@@H]5[C@H]6O[C@H]6[C@@]6(CC)CC(C(=O)OC)=C7Nc8cc(OC)ccc8[C@@]78CCN5[C@@H]68)cc14)[C@@H]32`, the growth in assay [1] is 41.8%; in assay [2] it was 72.3%; in [3] it was 86.2%; in assay [4], 74.1%; in [5] it was 29.9%; in [6], 62.1%. The growth was 64.8% in assay [7]; 70.1% in [8]; 44.6% in assay [9]; 57.7% in [10]; 70.2% in [11]; 13.7% in [12]. In addition, the growth in assay [13] is 44.4%; in assay [14], 52.6%; in assay [15] it was 48.1%; in [16], 57.3%; in assay [17], 53.8%; in assay [18], 61.4%. The growth in [19] was 75.2%; in [20] it was 60.2%.

Consider `CC(C)(C)C(=O)C1CC(C#N)=C2C=Cc3c(ccc4ccccc34)N21` (stereo not given), for which the growth in assay [1] is 89.2%; in assay [2], 77%; in [3], 101%; in [4], 88.3%; in [5], 97.8%; in assay [6] it was 70.7%. Also, the growth in [7] was 83.9%; in assay [8], 81.2%; in [9], 76.6%; in assay [10], 93.6%; in assay [11], 102%; in assay [12] it was 85.4%. Further, the growth in assay [13] was 102%; in assay [14], 80.7%; in [15] it was 91.8%; in assay [16], 83.1%; in [17], 83.4%; in assay [18], 67.4%. Also, the growth in assay [19] was 84.7%; in assay [20] it was 105%.

Regarding `N#Cc1cc(-c2ccc3ncnc(N4CCc5cc(F)c(Cl)cc54)c3c2)cnc1N`, the growth in assay [1] was 50.2%; in assay [2] it was 59.1%; in assay [3], 38.4%; in assay [4], 77.5%; in [5], 5.5% (active); in assay [6], 1.74% (active). Besides, the growth in assay [7] is 46%; in assay [8], 42%; in assay [9] it was 22.1%; in assay [10], 12.2%; in assay [11] it was 8.95% (active); in assay [12] it was 37.8%. Further, the growth was 50.6% in assay [13]; 28.7% in [14]; 17.9% in [15]; 46.5% in assay [16]; 40.1% in [17]; 35.6% in assay [18]. The figures for the growth in [19] and in assay [20] were 90.2% and 36.8%, respectively.

Turning to `O=C(CSc1nc2sc3c(c2c(=O)n1-c1ccc(Cl)cc1)CCCC3)N/N=C/C=C/c1ccccc1`, the growth was -74.7% (active) in assay [1]; -36.1% (active) in [2]; 34.8% in assay [3]; -71.3% (active) in assay [4]; -16.9% (active) in assay [5]; 9.97% (active) in assay [6]. Moreover, the growth is 2.3% (active) in assay [7]; -18.3% (active) in [8]; -45.2% (active) in [9]; -45.4% (active) in assay [10]; 26.7% in assay [11]; 19.4% in [12]. Further, the growth in assay [13] was -97% (active); in assay [14] it was -69.4% (active); in assay [15], -67.1% (active); in assay [16], 55.1%; in [17], 12%; in assay [18], -35.2% (active). The growth in assay [19] is 1.05% (active); in assay [20], -65.9% (active).

As to `Cc1[nH]nc2ccc3nc(-c4cnn(CCO)c4)c4c(c3c12)CCCC4`, the growth in [1] was 52.7%; in assay [2] it was 28.6%; in assay [3] it was 53.8%; in [4], 65.6%; in assay [5], 26.6%; in assay [6], 35.9%. Besides, the growth in [7] is 18.9%; in assay [8] it was 49.3%; in assay [9] it was 38.7%; in [10], 47.5%; in assay [11], 37.9%; in [12] it was 38.5%. In addition, the growth in assay [13] was 41%; in assay [14], 40%; in [15] it was -6.62% (active); in [16], 58.1%; in assay [17] it was 43.4%; in assay [18] it was 33.7%. Also, the growth is 83.1% in assay [19] and 27.4% in assay [20].

In the case of `CCOc1ccc(-c2cc(-c3cc(C(C)C)c(O)cc3C)nn2-c2ccc(S(N)(=O)=O)cc2)cc1`, the growth in assay [1] was 27.6%; in assay [2], 67.4%; in assay [3] it was 66.6%; in assay [4], 65.4%; in assay [5] it was 23.9%; in [6], 47.4%. For the same compound, the growth in assay [7] was 1.3% (active); in assay [8] it was 32%; in assay [9] it was 37.1%; in [10] it was 131%; in assay [11] it was 34.6%; in [12], 12.4%. Besides, the growth is 65.8% in assay [13]; 37.5% in assay [14]; 38.9% in assay [15]; 44.1% in assay [16]; 35.6% in assay [17]; 11.9% in assay [18]. Further, the growth in assay [19] is 46.8%; in assay [20] it was 49.3%.

For the compound `Cn1cc(-c2cc3nc(-c4cn(C)c5ncc(Br)cc45)cc(N)n3n2)c2cc(F)ccc21`, the growth in assay [1] was 15.2%; in [2] it was 10.9%; in assay [3], 35.3%; in assay [4], 15%; in assay [5] it was 20.9%; in assay [6], -18.3% (active). Further, the growth in assay [7] is 2.15% (active); in assay [8], 0.571% (active); in assay [9] it was -5.13% (active); in assay [10], 51.6%; in assay [11], 0.863% (active); in assay [12] it was 21.9%. The growth in assay [13] is 8.23% (active); in assay [14], -42.1% (active); in assay [15], -39.8% (active); in assay [16], 57.6%; in assay [17] it was -45.7% (active); in assay [18] it was -26.5% (active). Moreover, the growth in [19] was 24.4%; in assay [20], 7.16% (active).

Take `O=C(Cn1c(/C=C/c2ccc([N+](=O)[O-])cc2)nc2ccccc2c1=O)Nc1ccccc1`: the growth in assay [1] is 54.9%; in assay [2], -0.971% (active); in assay [3] it was 67.2%; in assay [4], 49%; in assay [5], 52.5%; in assay [6], 52.1%. Moreover, the growth in assay [7] is 79.5%; in assay [8], 75.7%; in assay [9], 47.2%; in assay [10] it was 67.2%; in assay [11], 78.6%; in assay [12] it was 79.6%. Moreover, the growth in [13] is 85%; in assay [14] it was 46.7%; in [15], 27.4%; in assay [16] it was 58.9%; in assay [17] it was 72.2%; in assay [18], 21.1%. Besides, the growth is 101% in assay [19] and 81.2% in assay [20].
